# PubChem BioAssay (Tox21)
# A number with no mark means an inactive call. A call without a number means that no potency is given here. Calls of active or inactive are those of the source. The call rests on the fitted dose curve.
# Molecular target: Gonadotropin-releasing hormone receptor (Homo sapiens) (UniProt P30968)
# Assay: Human gonadotropin-releasing hormone receptor (GnRHR) small molecule agonists, calcium flux assay in GnRHR-HEK293 cells (AID 1920063); further: nearly all actives have a fitted effect of over 35% in size
# Settings: calcium flux fluorescence, agonist mode; series mostly up to 57.6 µM
# Excerpt: National Center for Advancing Translational Sciences [NCATS]
# Division of Preclinical Innovation [DPI]
# U.S. Environmental Protection Agency [EPA]
# National Institutes of Environmental Health Sciences [NIEHS]
# National Toxicology Program [NTP]
# U.S. Food and Drug Administration [FDA]
# Gonadotropin-releasing hormone receptor (GnRHR) is a G-protein-coupled receptor (GPCR) and acts (through phospholipase C) to increase intracellular inositol trisphosphate and then release intracellular calcium stores. Cell-based GnRHR-Hek293 calcium influx assay is using HEK293 cells that have been genetically engineered to express the human GnRHR, which activity can be measured by calcium signaling. A compound/drug can activate (agonist) GnRHR that can be monitored by levels of intracellular calcium.
# GnRHR-HEK293 cells developed by Codex Corp contain human GnRHR reporter gene, which was stably integrated into HEK 293 cells. The compound activation can be detected by fluorescence intensity via calcium flux assay. This cell line has been used to screen the Tox21 10K compound library to identify GnRHR agonists.
# GnRHR-Hek293 cells were dispensed at 1500cells/4uL/well in 1536-well black wall/clear bottom plates using a multidrop dispenser. After the assay plates were incubated at a 37 C/5% CO2 incubator for 18 hours, 4 uL of Calcium Dye Solution was added to each well. The plates were incubated at 37 C for 1 hour. For agonist mode, 23 nL of compounds dissolved in DMSO, positive controls or DMSO only was transferred to the assay plate by a pin tool station. The fluorescence intensity in the plates was measured using FDSS 7000EX kinetic plate reader with a filter set of Ex/Em=480/540 for 3 min at 1 sec intervals. Each test compound was measured at 15 concentrations and in triplicates.
# Potency means the concentration at half of the fitted maximal effect.
# Chain of Gonadotropin-releasing hormone receptor (Homo sapiens) (P30968 whole entry, looked up): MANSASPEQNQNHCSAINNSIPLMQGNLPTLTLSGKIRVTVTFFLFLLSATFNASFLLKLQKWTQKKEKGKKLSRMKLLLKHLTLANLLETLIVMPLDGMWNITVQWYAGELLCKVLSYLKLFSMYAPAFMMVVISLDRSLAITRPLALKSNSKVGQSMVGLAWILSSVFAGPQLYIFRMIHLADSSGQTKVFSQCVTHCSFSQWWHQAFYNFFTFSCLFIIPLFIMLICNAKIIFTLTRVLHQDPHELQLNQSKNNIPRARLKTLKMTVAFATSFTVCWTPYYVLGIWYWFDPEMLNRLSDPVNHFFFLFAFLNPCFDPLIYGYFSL
Compound,Potency,activity change
COC(CC(C)CCCC(C)(C)O)OC (stereo not given),inactive,
CCCCCCCCCCCCCCCC(=O)OC,,"0.561% [at 11.8 µM, stronger effect = higher value]"
c1coc(CNc2ncnc3nc[nH]c23)c1,inactive,
CC(C)(C)c1cc(Cc2cc(C(C)(C)C)c(O)c(C(C)(C)C)c2)cc(C(C)(C)C)c1O,inactive,
COc1ccc(C(=O)CC(=O)c2ccc(C(C)(C)C)cc2)cc1,inactive,
CCC(C)C1CCCCC1=O (stereo not given),inactive,
OCCN1CCNCC1,inactive,
CCCCCCCCCCCCCC[P+](CCCC)(CCCC)CCCC,inactive,
O=C(O)CCCCCC(=O)O,inactive,
CCOC(=O)CC(C(C)=O)C(C)=O,inactive,
C=C(C)C(=O)OCCC[Si](Cl)(Cl)Cl,inactive,
Nc1nc(N)c2nc(-c3ccccc3)c(N)nc2n1,inactive,
CC(=O)[C@H]1CC[C@H]2[C@@H]3CCC4=CC(=O)CC[C@]4(C)[C@H]3CC[C@]12C,inactive,
CC(C)(C)OC(=O)c1cccc(N)c1,inactive,
COC(=O)c1ccccc1C(=O)O,inactive,
CC(C)C(=O)c1c(C(C)C)nn2ccccc12,inactive,
O=C(O)CN(CCN(CC(=O)O)CC(=O)O)CCN(CC(=O)O)CC(=O)O,,"-0.364% [at 11.8 µM, stronger effect = higher value]"
O=C(O)c1ccco1,inactive,
C=CC(=O)O[C@H]1C[C@@H]2CC[C@@]1(C)C2(C)C,inactive,
CC(C)CCCC(C)N (stereo not given),inactive,

Compound,Potency,activity change
COc1ccc(C)cc1,inactive,
CCCCCC1CCCC(=O)O1 (stereo not given),inactive,
CCCCCCCCS(=O)(=O)Cl,inactive,
O=Nc1ccc(NO)cc1,inactive,
C[Si](C)(C)Cl,inactive,
CC/C=C\CCOC(=O)CCCCC,inactive,
C=C1C[C@]23C[C@@]1(O)CC[C@H]2[C@@]12C=C[C@H](O)[C@@](C)(C(=O)O1)[C@H]2[C@@H]3C(=O)O,inactive,
CCN1CCCC(OC(=O)C(c2ccccc2)c2ccccc2)C1 (stereo not given),inactive,
CC(=O)O[C@@H]1CC2C3CCc4cc(OC(=O)c5ccccc5)ccc4C3CCC2(C)[C@H]1OC(C)=O (stereo not given in full),inactive,
CCCCCCOC(=O)c1ccccc1O,inactive,
COc1ccc(CCN2CCC(Nc3nc4ccccc4n3Cc3ccc(F)cc3)CC2)cc1,inactive,
Cc1cc(OCCOCC[N+](C)(C)Cc2ccccc2)ccc1C(C)(C)CC(C)(C)C,38.7 µM (active),
COS(=O)(=O)O,inactive,
CC(C)(C)c1ccc(O)c(C(C)(C)C)c1,inactive,
CC(=O)NC(Cc1ccccc1)C(=O)O (stereo not given),inactive,
CCCOCCC,inactive,
CC(=O)Nc1ncc([N+](=O)[O-])s1,inactive,
CCC(=O)OC/C=C(\C)CCC=C(C)C,inactive,
CC(=O)c1sc(C)nc1C,inactive,
OC[C@H]1O[C@@H]2O[C@H]3[C@H](O)[C@@H](O)[C@@H](O[C@H]4[C@H](O)[C@@H](O)[C@@H](O[C@H]5[C@H](O)[C@@H](O)[C@@H](O[C@H]6[C@H](O)[C@@H](O)[C@@H](O[C@H]7[C@H](O)[C@@H](O)[C@@H](O[C@H]1[C@H](O)[C@H]2O)O[C@@H]7CO)O[C@@H]6CO)O[C@@H]5CO)O[C@@H]4CO)O[C@@H]3CO,inactive,
